# ST2 inh = blocks human ST2 binding to IL-33; inhibition, % for hits at 17 µM; Q01638; 2.3% of 78,000 active; AlphaLISA ST2-Fc/biotin-IL-33 interaction, 1 h; in the data active = inhibition above about 30%
# Target sequence (Q01638 whole entry, looked up): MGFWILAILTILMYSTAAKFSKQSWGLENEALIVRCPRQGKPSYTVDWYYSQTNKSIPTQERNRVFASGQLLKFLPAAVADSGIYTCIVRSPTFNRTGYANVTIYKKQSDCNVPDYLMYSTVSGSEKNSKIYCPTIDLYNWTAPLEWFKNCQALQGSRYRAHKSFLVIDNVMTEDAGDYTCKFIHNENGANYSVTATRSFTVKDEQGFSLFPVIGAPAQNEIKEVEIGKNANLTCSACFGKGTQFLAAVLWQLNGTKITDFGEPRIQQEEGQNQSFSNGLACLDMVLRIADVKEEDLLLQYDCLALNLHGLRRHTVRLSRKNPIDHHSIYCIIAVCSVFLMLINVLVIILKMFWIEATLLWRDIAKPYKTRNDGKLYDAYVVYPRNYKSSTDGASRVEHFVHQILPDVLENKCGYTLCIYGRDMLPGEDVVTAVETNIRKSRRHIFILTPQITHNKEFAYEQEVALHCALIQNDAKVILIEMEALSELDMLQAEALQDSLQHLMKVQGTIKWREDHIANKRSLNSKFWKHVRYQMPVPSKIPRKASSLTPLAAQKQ
# The depositor's hits bear a star; i = inactive; ! = not active in a repeat. Only a selection was taken, and hits are over-represented in it overall.
SMILES,ST2 inh
OCCN1CCN(c2nc(NCc3ccco3)c3ccccc3n2)CC1,i
Cc1cc(NC(=O)c2ccc(N3C(=O)CCC3=O)cc2)nc2c1c(=O)oc1ccccc12,i
COc1ccc(Nc2ncnc3nc[nH]c23)cc1OC,i
COc1ccc(N=c2oc3ccccc3cc2C(=O)Nc2ccc(C)cc2)cc1,i
C/C(Cl)=C\CN1C(=O)C(=O)c2cccc(C)c21,54.0%*
c1ccc(Sc2c(-c3ccccc3)nc3ncccn23)cc1,i
O=C(CN1C(=O)/C(=C\c2cccc(Cl)c2)Sc2ccccc21)NCCCN1CCOCC1,32.0%*
COc1cccc(CN2CCc3nnc(C(C)NC(=O)CCc4ccccc4)n3CC2)c1O (centres undefined),i
CCn1ccnc1CN1CCC(CCC(=O)Nc2ccc(OC)cc2OC)CC1,i
CCOc1cc(C=C2C(=O)c3ccccc3C2=O)ccc1OC(C)C(=O)O (centres undefined),i
Cc1ccc(NC(=O)CC(C)C)c([N+](=O)[O-])c1,i
CC(C)CC1(CO)CCCN(C(=O)c2cccc3cnccc23)C1 (centres undefined),i
COc1ccccc1/C=C1/C(=O)N(c2ccccc2)N=C1C,i
Cc1nonc1OCC(C)(COc1nonc1C)Nc1ccc([N+](=O)[O-])cc1[N+](=O)[O-],40.0%*
CCc1nc2oc(C(=O)c3ccccc3)c(N)c2c2c1COC(C)(C)C2,40.0%*!
CCCCOc1ccc(C(=O)N(c2ccc(C(C)C)cc2)C2C=CS(=O)(=O)C2)cc1 (centres undefined),i
CSc1nnc2c(n1)OC(c1cccc(C)n1)N(C(C)=O)c1ccccc1-2 (centres undefined),i
CN1CC=C2C(C#N)=C(N)C(C#N)(C#N)C(c3cccc(O)c3)C2C1 (centres undefined),i
O=C(NCC1CCCN(C(=O)c2cncs2)C1)c1cccc2ccccc12 (centres undefined),i
CC1CN(C(=O)Cn2cc([N+](=O)[O-])cn2)CC(C)O1 (centres undefined),i
COc1ccc(-n2ncc3c(Nc4ccc(C)cc4)ncnc32)cc1,i
O=C(c1nc2ncccn2n1)N1CCCC(c2[nH]ncc2Cc2ccccc2)C1 (centres undefined),i
O=C(COC(=O)c1cccc(Br)c1)c1ccc(Br)cc1,i
CCc1nc(C)c(C(=O)N2CCOC(Cc3ccc(F)cc3)C2)o1 (centres undefined),i
O=C1C2C3CC(C(Br)C3Br)C2C(=O)N1c1ccc(O)cc1 (centres undefined),i
SMILES,ST2 inh
Cc1ccc(NCCC(=O)c2ccc(C)o2)cc1,31.0%*
Cc1cccn2c(=O)c3cc(C(=O)Nc4ccccc4C#N)sc3nc12,i
O=C(NC[C@H]1O[C@@H](CO)[C@@H](O)[C@H]1N1CCCC1)Nc1ccccc1,i
COc1ccc(N(CC(=O)Nc2ccc(Cl)cc2C)S(C)(=O)=O)c(OC)c1,i
Cc1ccnc(NS(=O)(=O)c2ccc(NC(=O)COc3ccc(Cl)cc3Cl)cc2)n1,i
O=C(O)C1CN(c2ncccn2)CCN1Cc1cnc[nH]1 (centres undefined),i
FC(F)(F)c1ccc(N2CCN(Cc3ccccc3)CC2)nc1,i
CCCOc1ccc(-c2nc3s/c(=C\c4ccco4)c(=O)n3n2)cc1,i
Cc1cccc(NC(=O)c2ccc([N+](=O)[O-])cc2Cl)c1,31.0%*
Cc1ccccc1-n1nc2c(c1NC(=O)c1ccc(C(C)(C)C)cc1)CS(=O)C2 (centres undefined),i
O=C(Cn1c2ccccc2c(=O)c2ccccc21)Nc1ccccc1C(F)(F)F,39.0%*
Cc1cc(N2CCC(C)CC2)nc2ccc(NC(=O)CCC(=O)NCC3CCCO3)cc12 (centres undefined),i
COc1ccc(NC(=O)c2noc3c2CCCCC3)cc1,i
CCCOc1ccc(C2Oc3ccc(Br)cc3C=C2[N+](=O)[O-])cc1OC (centres undefined),44.0%*
CCN(CCn1cccn1)c1nc2nonc2nc1N1CCCC1,i
O=S(=O)(c1ccc(-c2csc(=Nc3ccc(Cl)cc3)n2CCCO)cc1)N1CCCC1,40.0%*
COc1cccc(C2Nc3ccccc3C(=O)N2c2ccc(Cl)cc2)c1OC (centres undefined),i
O=C(NC1CCCCCCC1)C1CCCN1S(=O)(=O)c1cccc2nsnc12 (centres undefined),33.0%*
O=[N+]([O-])c1cccc(C=Nc2ccc(-c3nc4ncccc4o3)cc2)c1O,i
C=CCN1C(=O)NC(=O)/C(=C/c2cccc(OCc3ccccc3Cl)c2)C1=O,i
c1ccc2c(c1)[nH]c1nc(SCCCN3CCOCC3)nnc12,i
Cc1c(C)n(CC(O)CNC2CCCCC2)c2ccccc12 (centres undefined),i
O=C1c2ccccc2C(=O)N1c1cccc(-c2csc(=Nc3ccccc3)n2CCO)c1,48.0%*
COc1c(Cl)cc(Cl)cc1/C=C1\N=C(c2ccccc2)OC1=O,i
COc1ccc(-c2nc(-c3cccc([N+](=O)[O-])c3)no2)cc1OC,i
SMILES,ST2 inh
COc1cc(-c2ncnn2-c2ccc(Cl)cc2)cc(OC)c1OC,i
Cc1ccc(S(=O)(=O)Cc2noc([C@@H]3C[C@@H](O)CN3Cc3ccccc3)n2)cc1,i
Nc1ccc(Cl)c(NC(=O)CC(=O)c2ccccc2)c1,i
CC1=C(C(=O)OC2CCCCC2)C(c2ccc(F)cc2)n2ncnc2N1 (centres undefined),i
C=CCNc1nc2ccccc2nc1NS(=O)(=O)c1ccc(Br)cc1,33.0%*
Cc1ccc(C)n1-c1cccc(C(=O)O)c1,96.0%*
CCN(CC)c1ccc(C=Nc2ccc(OC)cc2OC)c(O)c1,35.0%*
c1cc(N2CCOCC2)ncc1-c1noc([C@@H]2CCCN2C2CCOCC2)n1,i
Cc1ccccc1Cn1nc(C)c(NC(=O)c2noc3c2CCCCC3)c1C,i
CC(=O)N1C(=O)C(=O)c2ccccc21,i
O=C1OC(c2ccc(Br)cc2)=N/C1=C\C=C\c1ccccc1,i
O=C(Nc1ccccc1I)c1cc([N+](=O)[O-])ccc1Cl,i
CC1=CC(C)(C)N(C(=O)C(C)N2C(=O)c3ccccc3C2=O)c2cc(C)c(C)cc21 (centres undefined),i
CCCc1nc2oc3c(-c4ccccc4)c(C(=O)O)c(C)nc3c2c2c1COC(C)(C)C2,i
O=C1C2CCCN2C(c2ccco2)N1c1ccc(Cl)c(Cl)c1 (centres undefined),i
O=[N+]([O-])c1nn(-c2ccccc2)[n+]([O-])c1N1CCCCCC1,i
COc1ccc(C2SCC(=O)N2c2ccccc2)cc1 (centres undefined),i
CC1CCCC(NC(=O)CN2C(=O)/C(=C/c3ccccc3F)Sc3ccccc32)C1C (centres undefined),32.0%*
Cc1[nH]c2c(C(=O)N3CCC4(CC3)C(=O)NCCN4C)cccc2c1C,i
COc1cc(NC(=O)C(C)(C)Oc2ccc(Cl)cc2)c(OC)cc1Cl,i
CN(C(=O)c1cccs1)C(Cc1ccccc1)C1CCN(C(=O)C2=CCCC2)CC1 (centres undefined),i
COc1cccc(-c2nc3ccccc3[nH]2)c1,i
O=C1C=CC(=NOS(=O)(=O)c2ccc(Cl)cc2)C=C1,48.0%*
COc1cc2c(C(=O)Nc3ccc(F)cc3F)cn(C)c(=O)c2cc1OC,i
CCNc1nc(N2CCCC2)nc(N2CCC(Cc3ccccc3)CC2)n1,57.0%*
SMILES,ST2 inh
O=[N+]([O-])c1cccc(Nc2ccccc2)c1,33.0%*
CCNc1ccccc1-c1nc2ccccc2[nH]c1=O,i
COC(=O)c1sc2ccccc2c1NC(=O)c1cc(Cl)sc1Cl,i
COc1ccc(-c2noc([C@@H]3C[C@H](NC(=O)Nc4ccc(C)cc4)CN3C)n2)cc1,i
O=C(Nc1ccccc1I)c1ccc(Cl)cc1[N+](=O)[O-],30.0%*
CC(=O)c1cccc(NS(=O)(=O)c2ccc3c(c2)CCC(=O)N3)c1,i
CN(C)c1ccc(/C=C2\N=C(c3ccc([N+](=O)[O-])cc3)OC2=O)cc1,i

# Screening results from PubChem BioAssay.
